Screening results deposited in PubChem by Broad Institute.
An excerpt weighted towards active compounds, which were near 2.2% of everything screened.
TRPM1 prom inh: MITF TRPM1 promoter inhibition in SK-MEL-5 cells; SK-MEL-5 TRPM1 promoter luciferase, 24 h; inhibition, % at 12.5 µM; 0.83% of 330,000 active; AID 488899;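 active = mean inhibition across replicates of 60% or more, whatever share of single replicates reaches that level; inconclusive = some that reach 60%, reason not given; inactive = mean inhibition across replicates below 60%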
PAX8 reporter: lowers PAX8-driven luciferase in RMG-I cells; RMG-I TPO-luciferase reporter, SteadyGlo, 24 h; inhibition, % at 12.6 µM; 1.2% of 360,000 active; AID 652154;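 active = mean replicate inhibition at least 60% with every replicate also reaching 60%; inconclusive = only one of the two criteria is met; inactive = mean below 60% and not all replicates reaching 60%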;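 also: luciferase light reporting Pax8 driven TPO promoter activity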
EBV LMP1 NFkB: Epstein-Barr LMP1 NF-kappaB reporter inhibition | LMP1-induced NF-kappaB luciferase reporter cells, luminescence | inhibition, % at 12.5 µM | 0.69% of 350,000 active; in the data active = inhibition above about 41%; inconclusive = no clear call, values can overlap the other calls
LGR2 antag: blocks bursicon-induced cAMP signaling via Drosophila LGR2; inhibition, % at 9.99 µM; 0.35% of 380,000 active; AID 720647; HEK293 LGR2, CRE-luciferase, bursicon-stimulated, 4 h;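 active = drop in luminescence signal, shown as inhibition above about 50% in the replicate tests, limit read from the data, passing the limit was not always enough; inconclusive = probably only some replicates passing the limit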;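 also: agonist challenge used bursicon conditioned medium at about half maximal strength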
PGC1a acetyl inh: lowers PGC1a acetylation signal in U2OS cells | AlphaScreen anti-acetyl-lysine; with virally co-expressed GCN5 acetyltransferase | inhibition, % at 15.6 µM | 0.17% of 350,000 active | AID 651687;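 active = every replicate shows inhibition of at least 40%; inconclusive = mean inhibition at least 40% but some replicate below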
EWS-Fli inh: blocks EWS/Fli oncoprotein-driven transcription. inhibition, % at 12.6 µM. A673 NR0B1-luciferase reporter, viability-normalised. 0.67% of 350,000 active;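 active = mean inhibition of at least 50% after viability correction, with every replicate also passing that limit; inconclusive = mean reaches 50% but only one of two replicates passes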;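 also: firefly luciferase signal divided by Alamar Blue viability fluorescence both relative to DMSO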
Each line names hits and unclear results; the compound was inactive in the other large screens.

CC(=O)Nc1ccc(/C=N/Nc2nc3ccccc3[nH]2)cc1	none (no result: PGC1a acetyl inh)
CCCCCc1cc(=O)oc2c(C(CCN3CCCC(C)C3)c3cc(OC)c(OC)c(OC)c3)c(OC)cc(OC)c12 (configuration not stated)	TRPM1 prom inh 73 (no result: PAX8 reporter, LGR2 antag, PGC1a acetyl inh, EWS-Fli inh)
Cc1cc(C(=O)CN2C(=O)c3ccccc3S2(=O)=O)c(C)n1CC1CCCO1 (configuration not stated)	TRPM1 prom inh 83, EBV LMP1 NFkB 80 (no result: PAX8 reporter, LGR2 antag, EWS-Fli inh)
Nc1ccc(OCc2ccccc2)cc1[N+](=O)[O-]	none
COc1ccc(-n2nc3c(N4CCC(C(=O)NC5CCCCC5)CC4)nnc(C)c3c2C)cc1	none (no result: PAX8 reporter, LGR2 antag, EWS-Fli inh)
O=C(/C=C/c1ccccc1[N+](=O)[O-])c1ccccc1Br	PAX8 reporter 77.6, LGR2 antag inconclusive, EWS-Fli inh 54.4
Cc1noc(C)c1S(=O)(=O)Nc1ccc2c(c1)C(=O)N([C@@H](C)CO)C[C@@H](C)[C@@H](CN(C)CC1CCCCC1)OCCCC[C@@H](C)O2	PGC1a acetyl inh 85 (no result: TRPM1 prom inh)
COc1ccc(-n2nc3c(N4CCC(C(=O)NCc5ccco5)CC4)nnc(C)c3c2C)cc1	none (no result: PAX8 reporter, LGR2 antag, EWS-Fli inh)
Cc1cc(C(=O)CSc2nnnn2C)c(C)n1CCc1ccc(F)cc1	none (no result: PAX8 reporter, LGR2 antag, EWS-Fli inh)
Fc1ccc(CO/N=C/C2=C(Cl)c3ccccc3CC2)cc1	PGC1a acetyl inh 79 (no result: PAX8 reporter, LGR2 antag, EWS-Fli inh)
O=C(C[C@H]1CC[C@@H]2[C@H](COC[C@@H](O)CN2S(=O)(=O)c2cccc(F)c2)O1)Nc1ccc(-c2ccccc2)cc1	PAX8 reporter 72 (no result: TRPM1 prom inh, EBV LMP1 NFkB)
Cc1nn(CC(=O)Nc2ccc3c(c2)OCO3)c(C)c1Cl	none
C=CS(=O)(=O)N(Cc1ccccc1)[C@H](CO)CC(C)C	none (no result: LGR2 antag)
COc1cccc(C(=O)Nc2ccc3c(c2)OC[C@H](C)N(C(=O)C2CCCC2)C[C@H](C)[C@@H](OC)CN(C)C3=O)c1	none (no result: TRPM1 prom inh, PAX8 reporter, EBV LMP1 NFkB)
Cc1ccc(NC(=O)c2ccc([N+](=O)[O-])s2)cc1S(=O)(=O)N1CCOCC1	TRPM1 prom inh 92, PAX8 reporter 101
CCOC(=O)c1c(NC(=S)N2CCOCC2)sc2c1CCN(C(=O)OCC)C2	LGR2 antag 63 (no result: TRPM1 prom inh, EBV LMP1 NFkB)
CCCNC(=O)Nc1ccc2c(c1)C(=O)N(C)[C@H]1CC[C@H](CC(=O)NC)O[C@H]1CO2	none (no result: TRPM1 prom inh, EBV LMP1 NFkB)
Cc1ccc(-c2noc(-c3cccs3)n2)cc1	LGR2 antag 70 (no result: PAX8 reporter)
COc1cc(C(=O)NCCOc2cc(C)cc(C)c2)cc(OC)c1OC	EWS-Fli inh 53.0
CCN1CCN(c2ccc(S(=O)(=O)N3CCCCC3)cc2NC(=O)/C=C/c2ccc([N+](=O)[O-])cc2)CC1	EWS-Fli inh 57 (no result: PGC1a acetyl inh)
COc1ccc(-c2nc3ccccc3n2Cc2ccccc2)cc1	none (no result: PAX8 reporter, EWS-Fli inh)
O=C(C[C@@H]1CC[C@@H]2[C@H](COC[C@H](O)CN2S(=O)(=O)c2ccccc2Cl)O1)N1CCC(Cc2ccccc2)CC1	PAX8 reporter 78.5 (no result: TRPM1 prom inh, EBV LMP1 NFkB)
C[C@H]1CCCCO[C@@H](CN(C)C(=O)NC2CCCCC2)[C@@H](C)CN([C@@H](C)CO)C(=O)c2cc(NC(=O)CCC(F)(F)F)ccc2O1	none (no result: TRPM1 prom inh, EBV LMP1 NFkB, PGC1a acetyl inh)
COc1ccc(CCn2c(C)cc(C(=O)CCl)c2C)cc1OC	none
C[C@@H]1CN([C@H](C)CO)C(=O)c2cccc(NC(=O)Nc3ccc(C(F)(F)F)cc3)c2O[C@@H]1CN(C)C(=O)Nc1ccccc1	none (no result: TRPM1 prom inh, EBV LMP1 NFkB)
C[C@@H]1CN([C@H](C)CO)C(=O)c2cc(NC(=O)Nc3ccccc3)ccc2O[C@@H](C)CCCCO[C@@H]1CN(C)Cc1ccc(C(F)(F)F)cc1	PAX8 reporter 80.4 (no result: TRPM1 prom inh, EBV LMP1 NFkB)
CN(C)C(=O)C[C@@H]1CC[C@@H]2[C@H](COC[C@H](O)CN2C(=O)C2CCCC2)O1	none (no result: TRPM1 prom inh, EBV LMP1 NFkB)
CCC(=O)N(C)C[C@@H]1Oc2cc(C#CC3CCCC3)ccc2S(=O)(=O)N([C@@H](C)CO)C[C@@H]1C	none (no result: TRPM1 prom inh, PAX8 reporter, EBV LMP1 NFkB)
CCOC(=O)N1CCN(C(=O)/C(=C/c2cccc3ccccc23)NC(=O)c2ccc(OC)c(OC)c2)CC1	PAX8 reporter 72
CC1=NNC(=O)/C1=C\c1cn(-c2ccccc2)nc1-c1ccccc1	TRPM1 prom inh 95, LGR2 antag 106, EWS-Fli inh 82
Cn1c(Cl)cnc1C1CC(=O)c2cc(Cl)ccc2O1 (configuration not stated)	PAX8 reporter 72 (no result: LGR2 antag, EWS-Fli inh)
COc1ccc(NC(=O)c2sc3nc(C)nc(N4CCN(c5ccccn5)CC4)c3c2C)cc1Cl	none
COc1ccc(S(=O)(=O)Nc2cccc3c2O[C@@H](CN(C)Cc2ccncc2)[C@@H](C)CN([C@@H](C)CO)C3=O)cc1	none (no result: TRPM1 prom inh, EBV LMP1 NFkB)
Cc1ccc(NC(=O)C2=COCCO2)cc1S(=O)(=O)N1CCOCC1	none
CO[C@@H]1CN(C)C(=O)c2cc(NC(=O)c3ccc4c(c3)OCO4)ccc2OC[C@H](C)N(CC2CC2)C[C@@H]1C	none (no result: TRPM1 prom inh, EBV LMP1 NFkB)
O=c1cc(-c2ccc(O)cc2)oc2ccc3ccccc3c12	TRPM1 prom inh 83.1, PAX8 reporter 110.3, LGR2 antag 100.1, EWS-Fli inh 88.6
O=C(C[C@H]1CC[C@@H]2[C@H](COC[C@@H](O)CN2Cc2ccc3c(c2)OCO3)O1)Nc1ccccc1	none (no result: TRPM1 prom inh, EBV LMP1 NFkB)
CC[C@]12c3[nH]c4ccc(Cl)cc4c3CCN1C(=O)[C@@H](CC(=O)NC/C=C(\C)CCC=C(C)C)C[C@@H]2C(=O)N1CCN(C(=O)C2CC2)CC1	PAX8 reporter 75
Cc1ccc(-c2csc3ncnc(SCC(=O)Nc4nnc(C)s4)c23)cc1	none (no result: LGR2 antag, PGC1a acetyl inh, EWS-Fli inh)
Cn1c(=O)[nH]c(=O)c2c1nc(CN1CCOCC1)n2CCCc1ccccc1	EBV LMP1 NFkB 85 (no result: PGC1a acetyl inh)
CCc1cc2c(Sc3nc4ccccc4s3)ncnc2s1	EBV LMP1 NFkB 43 (no result: PAX8 reporter, PGC1a acetyl inh, EWS-Fli inh)
C[C@H](O)C#Cc1ccc2c(c1)O[C@@H](CN(C)Cc1ccc(-c3ccccc3)cc1)[C@@H](C)CN([C@@H](C)CO)S2(=O)=O	PAX8 reporter 89 (no result: TRPM1 prom inh, EBV LMP1 NFkB)
CCCCCCn1c(SCCCC)nc2c1c(=O)[nH]c(=O)n2C	none (no result: PAX8 reporter, LGR2 antag, EWS-Fli inh)
O=C(C[C@H]1CC[C@H]2[C@@H](COC[C@H](O)CN2C(=O)Nc2ccc(F)cc2)O1)NC1Cc2ccccc2C1	none (no result: TRPM1 prom inh, EBV LMP1 NFkB)
O=C(Cc1cccc2ccccc12)Nc1ccc(-c2cc3ccccc3oc2=O)cc1	EBV LMP1 NFkB 55 (no result: PAX8 reporter, LGR2 antag, EWS-Fli inh)
CCC(C)Sc1cc(-c2nc3cc(C)ccn3c2NC2CCCCC2)ccc1OC (configuration not stated)	none
C[C@H](CO)N1C[C@H](C)[C@H](CN(C)Cc2ccc(-c3ccccc3)cc2)Oc2ccc(NC(=O)Cc3ccccc3)cc2CC1=O	PAX8 reporter 66 (no result: TRPM1 prom inh, EBV LMP1 NFkB)
Cc1nn(-c2ccccc2Cl)c(Cl)c1/C=N/Nc1cccc(C(=O)O)c1	TRPM1 prom inh 69, EBV LMP1 NFkB 69, LGR2 antag 80 (no result: PGC1a acetyl inh, EWS-Fli inh)
CCC(=O)Nc1ccc2c(c1)OC[C@@H](C)N(C(=O)C1CCC1)C[C@H](C)[C@@H](OC)CN(C)C2=O	none (no result: TRPM1 prom inh, EBV LMP1 NFkB)
